{
  "source": "PubChem BioAssay AID463173",
  "about": "(ICCB-Longwood Screening Facility, Harvard Medical School, 2010)",
  "note": "Screen size: about 52,000 compounds; about 1,700 (3.3%) were called active. For the sample, actives were picked, then their nearest neighbours and some compounds at random. A number with no mark means an inactive call. Cut-off read from the data, not from the text of the source: active = survival mostly below about 52% (no sharp cut-off); inactive = mostly above about 56%.",
  "data": [
    {"test_system": "Wild type", "experiment": "growth inhibition of S. aureus wild type versus tarO mutant, primary screen, teichoic acid synthesis inhibitors, RN4220, OD600 (AID 463173)", "conditions": "S. aureus RN4220 wild type/DeltatarO growth, OD600, 18 h, stronger effect = lower value, screened at 18.75 µg/mL (by protocol)", "values": [
      {"smiles": "Cc1cccc(S(=O)(=O)c2cn(Cc3ccccc3)c3cc(N4CCCCC4)c(F)cc3c2=O)c1", "survival": "99%"},
      {"smiles": "COc1cccc(NC(=O)C2CCCN(c3ncnc4onc(C)c34)C2)c1", "note": "(stereo unspecified)", "survival": "72%"},
      {"smiles": "CCCNC(=O)C1CCC(Cn2c(=O)c3sccc3n(CC(=O)N(CC)CC)c2=O)CC1", "note": "(stereo unspecified)", "survival": "128%"},
      {"smiles": "CCn1c2ccccc2c2cc(CN3CCN(Cc4ccc(OC)c(OC)c4)CC3)ccc21", "survival": "14% (active)"},
      {"smiles": "CONc1nc(NC(C)(C)C)nc(OCC#N)n1", "survival": "102%"},
      {"smiles": "O=C(CCc1nc2cccnc2n1Cc1cccs1)Nc1cccc(C(F)(F)F)c1", "survival": "79%"},
      {"smiles": "COc1ccc(NCc2cccn2-c2nnc(N3CCCCCC3)s2)cc1", "survival": "78%"},
      {"smiles": "CCc1nn2c(=O)cc(COC(=O)c3ccc(NC(=O)C4CCCCC4)cc3)nc2s1", "survival": "68%"},
      {"smiles": "CCC(C)NC(=O)c1cc2n(n1)CCCN(Cc1ccc(C)cc1)C2=O", "note": "(stereo unspecified)", "survival": "88%"},
      {"smiles": "Cc1nc2nc(NC(=O)C(C)C)[nH]n2c(=O)c1Cc1ccccc1", "survival": "88%"},
      {"smiles": "Cc1ccc(N2CCN(C(=O)c3cn(C)c4ccc(S(=O)(=O)N5CCC(C)CC5)cc4c3=O)CC2C)cc1", "note": "(stereo unspecified)", "survival": "126%"},
      {"smiles": "Cc1ccc(C)c(N2CCN(C(=O)Cn3cnc4nc5c(cc4c3=O)CCCC5)CC2)c1", "survival": "76%"},
      {"smiles": "COc1ccccc1OCCSc1nc(-c2ccc(C(C)(C)C)cc2)nc2cc(=O)[nH]n12", "survival": "22%"},
      {"smiles": "NC1=NC(c2cccc(Cl)c2)n2c(nc3ccccc32)N1", "note": "(stereo unspecified)", "survival": "97%"},
      {"smiles": "CCn1c(=O)c2cc(C(=O)N(CCCOC(C)C)Cc3ccco3)sc2c2ccccc21", "survival": "1% (active)"},
      {"smiles": "CCc1nn2c(=O)cc(COC(=O)C(CC)c3ccccc3)nc2s1", "note": "(stereo unspecified)", "survival": "73%"},
      {"smiles": "Cc1cc(C)cc(NC(=O)Cn2nnc(C(=O)NCCc3ccccc3)c2N)c1", "survival": "93%"},
      {"smiles": "COc1ccc(CCNc2nc(-c3ccc(C)cc3)cc(C(F)F)n2)cc1OC", "survival": "100%"},
      {"smiles": "O=C(CSc1ncc2c(n1)-c1ccc(Cl)cc1N(Cc1ccccc1)S2(=O)=O)Nc1ccc(F)c(F)c1", "survival": "129%"},
      {"smiles": "COc1ccc(CC(=O)N2CC(=O)Nc3ccc(Br)cc3C2c2ccc(F)cc2)cc1", "note": "(stereo unspecified)", "survival": "64%"},
      {"smiles": "CC1Cc2ccccc2N1C(=O)c1nc2ccccc2s1", "note": "(stereo unspecified)", "survival": "113%"},
      {"smiles": "CCCCN(CC)C(=O)c1cc2c(=O)n3cccc(C)c3nc2s1", "survival": "77%"},
      {"smiles": "Cc1ccc(NC2=C(CC(=O)O)C(c3ccc(F)cc3)N(c3ccc(C)cc3)C2=O)cc1", "note": "(stereo unspecified)", "survival": "74%"},
      {"smiles": "CC(=O)Nc1ccc(N=NN2CCCCC2)cc1", "survival": "99%"},
      {"smiles": "Cc1cccc(NC(=O)c2c(NC(=O)c3ccccc3)sc3c2CCCC3)c1", "survival": "82%"},
      {"smiles": "CCN1c2ccccc2-c2nc(SCC(=O)NCc3ccccc3)ncc2S1(=O)=O", "survival": "74%"},
      {"smiles": "COc1cc(OC)c(NS(=O)(=O)c2c(C(=O)N3CCCCCC3)c(C)n(C)c2C)cc1Cl", "survival": "54%"},
      {"smiles": "Cc1cc(C)cc(-n2c(SCC(=O)N3CCCC3)nc3c([nH]c4ccccc43)c2=O)c1", "survival": "69%"},
      {"smiles": "COc1cc(OC)c(NC2(c3ccccc3)C(=O)c3ccccc3C2=O)cc1Cl", "survival": "65%"},
      {"smiles": "CCN(CC)CCCNC(=O)c1ccc2c(c1)sc1nc(-c3ccc(C)cc3)cn12", "survival": "8% (active)"},
      {"smiles": "CCCCN(Cc1ccccc1)C(=O)c1oc(=O)c2ccccc2c1-c1ccc(C)cc1", "survival": "0% (active)"},
      {"smiles": "Cc1nn(C(=O)c2cc3sc(Br)cc3[nH]2)c(C)c1C", "survival": "97%"},
      {"smiles": "O=C(CCS(=O)(=O)c1cccs1)Nc1ccc(C(=O)Nc2ccccc2F)cc1", "survival": "135%"},
      {"smiles": "COc1cc(NC(=O)CN(C)S(=O)(=O)c2ccc3c(c2)CCCC(=O)N3)cc(OC)c1OC", "survival": "81%"},
      {"smiles": "Cc1ccc(C(=O)Nc2ccccc2C(=O)OCc2cc(=O)n3nc(C4CC4)sc3n2)cc1", "survival": "87%"},
      {"smiles": "CCc1ccc(-n2nc3cc(C)c(NC(=O)c4cc(OC)cc(OC)c4)cc3n2)cc1", "survival": "69%"},
      {"smiles": "Cc1ccn2c(Nc3ccccc3C)c(-c3ccncc3)nc2c1", "survival": "80%"},
      {"smiles": "Cc1ccc(/C=C(\\C#N)c2nc(-c3ccc(-c4ccccc4)cc3)cs2)cc1", "survival": "83%"},
      {"smiles": "Cc1cc(NNC(=O)c2ccccc2)nc(NNC(=O)c2ccccc2)n1", "survival": "103%"},
      {"smiles": "CCc1ccc(N(CC(=O)NCC2CCCO2)S(C)(=O)=O)cc1", "note": "(stereo unspecified)", "survival": "112%"},
      {"smiles": "Cc1cc(Cl)ccc1NC(=O)CCCn1nc(C)c2c(C)n(-c3ccccc3)nc2c1=O", "survival": "118%"},
      {"smiles": "O=C(c1cccc(F)c1)N1CCC(c2c[nH]c3ccccc23)(c2c[nH]c3ccccc23)CC1", "survival": "63%"},
      {"smiles": "CCCCN(CC)Cc1ccc(CNS(=O)(=O)c2cc3c(cc2Cl)NC(=O)CO3)o1", "survival": "-3% (active)"},
      {"smiles": "CCS(=O)(=O)N1CC(=O)N(c2ccccc2C)C(C)(C(=O)NC2CCCCC2)C1", "note": "(stereo unspecified)", "survival": "82%"},
      {"smiles": "COc1ccc(NC(=O)CCNS(=O)(=O)c2cccc3nonc23)c(OC)c1", "survival": "67%"},
      {"smiles": "COc1ccc2[nH]c(=O)c(CN(C(=O)Nc3ccccc3)C3CCCC3)cc2c1", "survival": "103%"},
      {"smiles": "COCCCN(Cc1ccco1)C(=O)c1cc2c(s1)-c1ccccc1OC2", "survival": "12% (active)"},
      {"smiles": "Cc1ccc(-n2nc(C)c3c(C(=O)Nc4ccc(Br)c(C)c4)cc(C)nc32)cc1", "survival": "78%"},
      {"smiles": "NC(=O)C1CCCN1S(=O)(=O)c1ccc(F)cc1", "note": "(stereo unspecified)", "survival": "110%"},
      {"smiles": "O=C(CCn1c(=O)c2cccn2c2cccnc21)NCc1ccccc1Br", "survival": "93%"},
      {"smiles": "CCS(=O)(=O)c1nnnn1-c1ccccc1", "survival": "1% (active)"},
      {"smiles": "CCCOc1ccccc1C1C(C(=O)Nc2ccccc2)=C(C)Nc2nnnn21", "note": "(stereo unspecified)", "survival": "134%"},
      {"smiles": "Cc1ccccc1NS(=O)(=O)c1ccc2[nH]cc(C(=O)N3CCCC3)c(=O)c2c1", "survival": "99%"},
      {"smiles": "CCOC(=O)c1c(NC(=O)c2ccc(F)cc2)sc2c1CCC(CC)C2", "note": "(stereo unspecified)", "survival": "3% (active)"},
      {"smiles": "COc1ccccc1CNC(=O)C(=O)NCC(c1ccco1)S(=O)(=O)c1cccs1", "note": "(stereo unspecified)", "survival": "101%"},
      {"smiles": "Cc1nn(-c2ccccc2)c2sc(C(=O)Nc3cccc(Cl)c3)cc12", "survival": "5% (active)"},
      {"smiles": "Cc1ccccc1CNC(=O)C(=O)NCC(c1ccco1)S(=O)(=O)c1ccccc1", "note": "(stereo unspecified)", "survival": "76%"},
      {"smiles": "COc1cccc(NC(=O)Cn2nc(N3CCN(c4ccccc4)CC3)ccc2=O)c1", "survival": "85%"},
      {"smiles": "Cc1ccc(S(=O)(=O)c2nc(-c3ccc(Cl)cc3)oc2N2CCCCCC2)cc1", "survival": "30%"},
      {"smiles": "CCNC(=O)c1c(C)oc2ncn(C)c(=O)c12", "survival": "119%"},
      {"smiles": "O=C(c1cccn1-c1nnc(N2CCCC2)s1)N1CCN(c2ccccc2)CC1", "survival": "19%"},
      {"smiles": "CCOC(=O)c1ccc(NC(=O)CSc2nnc(CNC(=O)c3ccc(OC)cc3)n2CC)cc1", "survival": "134%"},
      {"smiles": "COc1cccc(-c2cc(C(=O)NCc3ccc(F)cc3)no2)c1", "survival": "71%"},
      {"smiles": "C=CCn1c(SC(C)C)nc2sc3c(c2c1=O)CCCC3", "survival": "108%"},
      {"smiles": "Cc1ccc(NC(=O)c2c(NC(=O)c3ccccc3)sc3c2CCC3)cc1", "survival": "79%"},
      {"smiles": "COc1ccc(NC(=O)C2CCN(C(=O)c3sc4nc[nH]c(=O)c4c3C)CC2)cc1Cl", "survival": "85%"},
      {"smiles": "Cc1ccc(Cl)cc1N1CCN(C(=O)c2sc3nc4n(c(=O)c3c2C)CCC4)CC1", "survival": "75%"},
      {"smiles": "Cc1cc(NC(=O)CSc2nc(-c3cccc(F)c3)nc3c2c(=O)n(C)c(=O)n3C)no1", "survival": "68%"},
      {"smiles": "COc1cc(OC)c(NC(=O)c2cn(C3CCCC3)c(=O)c3c2c2ccccc2n3C)cc1Cl", "survival": "80%"},
      {"smiles": "COc1ccc(-c2nc(S(=O)(=O)c3ccc(Cl)cc3)c(N3CCCCCC3)o2)cc1", "survival": "64%"},
      {"smiles": "CCOC(=O)c1ccc2oc(=O)n(Cc3ccccc3)c2c1", "survival": "68%"},
      {"smiles": "O=C(NCc1ccc2c(c1)CCN2C(=O)c1ccccc1)c1cc2ccccc2[nH]1", "survival": "1% (active)"},
      {"smiles": "COc1cccc(CSc2nnc(-c3ccc(F)cc3)o2)c1", "survival": "113%"},
      {"smiles": "COc1ccc(NC(=O)Cn2cc(S(=O)(=O)N3CCN(c4ccccc4F)CC3)c3ccccc3c2=O)cc1Cl", "survival": "100%"},
      {"smiles": "COc1ccc(OC)c(Nc2nc3ccccc3n3c(C)nnc23)c1", "survival": "83%"},
      {"smiles": "C#CCn1c(COc2ccccc2C)nc2ccccc21", "survival": "115%"},
      {"smiles": "COC(=O)c1ccc(NS(=O)(=O)c2ccc3[nH]c4c(c3c2)CCCC4)cc1", "survival": "1% (active)"},
      {"smiles": "Cc1ccc(CCNc2nc3ccccc3c3nc(-c4ccccc4)nn23)cc1", "survival": "73%"},
      {"smiles": "O=C(CCc1nnc2n(Cc3ccccc3Cl)c(=O)c3ccccc3n12)Nc1ccc(F)c(F)c1", "survival": "89%"},
      {"smiles": "Cc1ccc(CNC(=O)CCCCCn2c(=O)[nH]c3ccccc3c2=O)cc1", "survival": "146%"},
      {"smiles": "COc1cc([N+](=O)[O-])ccc1NC(=O)N1CCN(c2cc(-c3noc(C)n3)ccc2C)CC1", "survival": "78%"},
      {"smiles": "COC(=O)c1ccc([C@H]2Nc3ccc(S(=O)(=O)Nc4ccc(F)cc4)cc3[C@H]3C=CC[C@H]32)cc1", "survival": "69%"},
      {"smiles": "COCCCNC(=O)c1ccc2c(c1)nc(C)n2-c1cccc(C)c1", "survival": "69%"},
      {"smiles": "O=C(NCCCc1nc2ccccc2n1Cc1ccccc1F)c1ccco1", "survival": "92%"},
      {"smiles": "CCCNS(=O)(=O)c1ccc(OCC(=O)NCc2ccccn2)cc1", "survival": "122%"},
      {"smiles": "COc1ccc(S(=O)(=O)N(C)Cc2nc(-c3cccc(C)c3)no2)cc1", "survival": "74%"},
      {"smiles": "Cc1ccc(NS(=O)(=O)c2ccc3[nH]c4c(c3c2)CCCCCC4)cc1C", "survival": "-3% (active)"},
      {"smiles": "CC(=O)Nc1ccc(/C=C/c2nc(-c3ccccc3O)n(-c3ccccc3)n2)cc1", "survival": "86%"},
      {"smiles": "Cc1ccc2sc(N(Cc3cccnc3)C(=O)CCS(=O)(=O)c3ccccc3)nc2c1C", "survival": "1% (active)"},
      {"smiles": "CC(C)(C)c1ccc(S(=O)(=O)NCc2nc3cccnc3n2Cc2ccccc2Cl)cc1", "survival": "14% (active)"},
      {"smiles": "COc1ccccc1C(=O)Nc1ccccc1C(=O)OCc1cc(=O)n2ccsc2n1", "survival": "-6% (active)"}
    ]}
  ]
}
